Screening results (PubChem BioAssay)
HEK293 viab: cell viability loss counter-screen; HEK-293-SNCA-luc viability, GF-AFC fluorescence, 24 h; 0.12% of 150,000 active; AID 1671193; Potency, µM (series often up to 57.1 µM), most hits filed as cytotoxic; also: nearly all actives have a fitted effect of over 30% in size
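HEK-293-SNCA-luc cells (1500/well) plated 24 h, then exposed 24 h to a dilution series; GF-AFC added 30 min at 37C, fluorescence 405/540 nm; normalised to medium-only and DMSO wells, Hill fit.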
IP6K1 inhibitor: blocks human inositol hexakisphosphate kinase 1; Q92551; IP6K1 kinase, ADP-Glo luminescence, 2 h; hits give low values; activity change, % (series mostly up to about 58 µM); 0.81% of 140,000 active; AID 1645851; in the data active = activity change below about -25%
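ADP-Glo luminescence measures ADP made by human IP6K1 during a 2 h RT reaction with ATP/IP6 (mix at 1.3 mM/130 uM); top library doses 57.5 and 19.1 uM final.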
SNCA expr inhib: SNCA gene expression inhibition | Potency, µM (titrated, usually from 57.2 µM), actives largely listed as inhibitors | AID 1671194 | HEK-293 SNCA-luciferase knock-in, luminescence, 24 h | 0.17% of 140,000 active; also: nearly all actives have a fitted effect of over 45% in size
KDM5B inhibitor: KDM5B demethylase inhibition. Q9UGL1. KDM5B demethylase, FDH-coupled NADH fluorescence (FDH is formaldehyde dehydrogenase). Potency, µM (series often up to 57.7 µM), usual class: inhibitors. 2.6% of 220,000 active. AID 1347165; also: nearly all actives have a fitted effect of over 70% in size
Target sequence (Q9UGL1 whole entry, looked up): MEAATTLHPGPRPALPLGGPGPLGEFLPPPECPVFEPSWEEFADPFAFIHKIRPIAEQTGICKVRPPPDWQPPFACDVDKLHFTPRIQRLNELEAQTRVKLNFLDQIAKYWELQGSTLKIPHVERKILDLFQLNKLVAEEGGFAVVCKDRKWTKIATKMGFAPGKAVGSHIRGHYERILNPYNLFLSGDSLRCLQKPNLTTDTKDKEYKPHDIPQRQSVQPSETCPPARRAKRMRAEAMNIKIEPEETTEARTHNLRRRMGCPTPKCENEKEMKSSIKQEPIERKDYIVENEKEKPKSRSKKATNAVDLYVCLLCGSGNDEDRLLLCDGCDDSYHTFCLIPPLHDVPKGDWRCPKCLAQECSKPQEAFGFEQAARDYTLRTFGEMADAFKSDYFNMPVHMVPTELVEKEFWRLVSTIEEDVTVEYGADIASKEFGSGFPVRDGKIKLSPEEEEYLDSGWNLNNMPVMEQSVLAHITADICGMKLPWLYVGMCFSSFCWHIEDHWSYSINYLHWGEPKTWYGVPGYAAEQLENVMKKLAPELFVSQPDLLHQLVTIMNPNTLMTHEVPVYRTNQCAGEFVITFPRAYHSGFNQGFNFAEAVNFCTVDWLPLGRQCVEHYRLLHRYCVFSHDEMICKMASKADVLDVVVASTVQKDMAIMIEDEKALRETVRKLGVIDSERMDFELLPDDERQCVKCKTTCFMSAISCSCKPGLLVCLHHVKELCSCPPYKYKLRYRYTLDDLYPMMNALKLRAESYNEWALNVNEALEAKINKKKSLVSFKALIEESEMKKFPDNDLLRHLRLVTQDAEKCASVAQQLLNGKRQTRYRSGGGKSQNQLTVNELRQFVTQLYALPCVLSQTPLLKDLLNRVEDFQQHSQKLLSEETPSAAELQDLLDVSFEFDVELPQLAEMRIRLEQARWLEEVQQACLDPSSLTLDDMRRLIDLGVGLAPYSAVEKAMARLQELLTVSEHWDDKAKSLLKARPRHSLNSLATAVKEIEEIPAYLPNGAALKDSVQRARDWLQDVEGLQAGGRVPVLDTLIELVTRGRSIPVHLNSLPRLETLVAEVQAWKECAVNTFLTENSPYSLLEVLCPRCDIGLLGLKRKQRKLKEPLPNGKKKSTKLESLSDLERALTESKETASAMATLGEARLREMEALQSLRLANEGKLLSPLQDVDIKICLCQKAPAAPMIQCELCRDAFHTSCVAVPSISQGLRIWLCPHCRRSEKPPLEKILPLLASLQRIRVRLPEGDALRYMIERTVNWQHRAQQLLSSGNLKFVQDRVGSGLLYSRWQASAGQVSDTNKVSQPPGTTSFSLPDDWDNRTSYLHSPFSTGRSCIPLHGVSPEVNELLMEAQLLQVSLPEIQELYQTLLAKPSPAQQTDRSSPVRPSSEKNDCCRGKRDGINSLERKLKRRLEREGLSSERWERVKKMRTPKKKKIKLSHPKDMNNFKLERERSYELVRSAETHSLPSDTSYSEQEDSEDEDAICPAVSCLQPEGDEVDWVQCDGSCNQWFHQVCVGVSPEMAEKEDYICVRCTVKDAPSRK
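Coupled FDH/NAD⁺ fluorescence readout. KDM5BΔAP 200 nM final; compound titration, 10 min RT preincubation; substrate mix 12.5 µM H3K4me3, 25 µM 2-OG, 50 µM Fe(II), 100 µM ascorbate, 0.25 mM NAD⁺, 0.25 U/mL FDH; ΔRFU over 30 min.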
IP6K1 inh cnf: confirmation of human IP6K1 inhibitors; shares compounds with IP6K1 inhibitor; recombinant IP6K1 kinase, ADP-Glo luminescence, 2 h; Potency, µM (series often up to 49 µM), most hits filed as inhibitors; 13% of 1,200 active; AID 1645852; also: nearly all actives have a fitted effect of over 65% in size
Large screens that a line does not name were inactive (follow-up assays come after a bar, where shown). Shown are actives, neighbours in structure and some others; about 2.8% of the full set was active somewhere. Unless noted, calls follow the shape of the dose curve; as a rule, active = well fitted curve in the direction sought with a large enough effect; inconclusive = small, poorly fitted or top-dose-only effect, or another doubt; inactive = no such curve, though single readings can be large; an effect the other way counts as inactive or inconclusive.

CN(c1cc(=O)c2ccnc(Nc3ccc(F)c(Cl)c3)c2o1)C1CCOCC1	IP6K1 inhibitor -25, KDM5B inhibitor 28µM | IP6K1 inh cnf inactive
Cc1ccc(-n2ncc(C(=O)NCc3cccs3)c2C2CCN(C(=O)OC(C)(C)C)CC2)c(C)c1	IP6K1 inhibitor -33, SNCA expr inhib inconclusive, KDM5B inhibitor inconclusive | IP6K1 inh cnf inactive
CC(=O)NC(Nc1cccc(C(F)(F)F)c1)C(Cl)(Cl)Cl (configuration not stated)	none (no result: HEK293 viab, IP6K1 inhibitor, SNCA expr inhib)
O=C(NCCN1CCOCC1)c1ccc2oc(-c3ccncc3)nc2c1	SNCA expr inhib inconclusive (no result: KDM5B inhibitor)
Cc1ccc(-n2ncc(C(=O)N3CCN(c4ccc(Cl)cc4)CC3)c2C2CCN(C(=O)OC(C)(C)C)CC2)c(C)c1	IP6K1 inhibitor -35 | IP6K1 inh cnf inactive
COc1cc(OC)cc(C(=O)OCc2nc(-c3ccc(OC(F)(F)F)cc3)no2)c1	none (no result: HEK293 viab, IP6K1 inhibitor, SNCA expr inhib)
CC(C)C(=O)N1c2ncnn2C2(CCCCC2)[C@@H]2CCCC[C@@H]21	IP6K1 inhibitor -30, KDM5B inhibitor inconclusive | IP6K1 inh cnf inactive
NC(=O)Cc1c[nH]c2ncc(-c3ccc(Oc4ccccc4)cc3)cc12	IP6K1 inhibitor -42, KDM5B inhibitor inconclusive | IP6K1 inh cnf inconclusive
CN(c1cc(=O)c2ccnc(-c3cccc(C(F)(F)F)c3)c2o1)C1CCOCC1	IP6K1 inhibitor -34, KDM5B inhibitor 28µM | IP6K1 inh cnf inconclusive
NC(=O)Cc1c[nH]c2ncc(-c3cccc(F)c3)cc12	IP6K1 inhibitor -35, KDM5B inhibitor 32µM | IP6K1 inh cnf inconclusive
CNC(=O)c1cccc(-c2cnc3[nH]cc(CC(=O)N(C)c4ccccc4)c3c2)c1	HEK293 viab inconclusive, IP6K1 inhibitor -29 | IP6K1 inh cnf inconclusive
COc1ccccc1Cn1c(=O)c(C(=O)N2CCN(C(=O)c3ccccc3F)CC2)nc2cccnc21	none (no result: KDM5B inhibitor)
O=C(c1nnn2cc(-c3ccccc3)[nH]c(=O)c12)N1CCN(C2CCCCC2)CC1	KDM5B inhibitor inconclusive
NC(=O)c1cccc(-c2cc3c(cn2)CN(Cc2ccncc2)CCN3)c1	KDM5B inhibitor inconclusive
CCCN1C(C(=O)c2ccccc2)=C(OC(=O)COc2ccccc2)c2ccccc2S1(=O)=O	HEK293 viab inconclusive, IP6K1 inhibitor -28, SNCA expr inhib inconclusive, KDM5B inhibitor inconclusive | IP6K1 inh cnf inconclusive
CCCc1nc(C(=O)N2C[C@H](c3cccc(OC)c3)[C@@H](N)C2)cs1	IP6K1 inhibitor -26, KDM5B inhibitor inconclusive | IP6K1 inh cnf inactive
O=C(NCc1ccco1)[C@@H]1Cc2nc[nH]c2CN1Cc1ccc(Cl)cc1	SNCA expr inhib inconclusive, KDM5B inhibitor inconclusive
COC(=O)C1(NC(=O)CSc2ccc(Br)cc2)CCCCC1	none (no result: HEK293 viab, IP6K1 inhibitor, SNCA expr inhib)
CC1CCN(C(=O)c2cc3n(n2)CC(c2ccc(Cl)cc2)OC3)CC1 (configuration not stated)	none
COc1ccc(CN2CCNc3cnc(OCc4cccnc4)cc3C2)cc1O	IP6K1 inhibitor -29 | IP6K1 inh cnf inactive
COc1cccc(-c2ccc(NC(=O)C3=C(C(=O)O)CCC3)c(F)c2)c1	IP6K1 inhibitor -27 (no result: KDM5B inhibitor) | IP6K1 inh cnf inconclusive
O=C(NC1CCN(c2cc(-c3cccs3)[nH]n2)C1)c1cccs1 (configuration not stated)	KDM5B inhibitor inconclusive
O=C(NC1CC1)c1nc(-c2cccc(F)c2)c2cnccn12	none
O=C(O)Cn1nnc(-c2ccc(OCc3cccc(C(F)(F)F)c3)cc2)n1	IP6K1 inhibitor -30, KDM5B inhibitor inconclusive | IP6K1 inh cnf inconclusive
Cc1cc2ncc(C(=O)NCc3cccc4ccccc34)cn2n1	none (no result: KDM5B inhibitor)
Cc1c(CN(C)CC2(O)CCCN(Cc3ccc(C(C)C)cc3)C2=O)cnn1C (configuration not stated)	IP6K1 inhibitor -37 | IP6K1 inh cnf inactive
CC[C@@H](Nc1ncnc2c1CN(C1CCNCC1)C(=O)CN2C)c1ccccc1	KDM5B inhibitor inconclusive
CCN(CC)C(=O)N1CCC(c2noc(COc3ccc(F)cc3)n2)C1 (configuration not stated)	none (no result: KDM5B inhibitor)
CCN1C(C(=O)c2ccccc2)=C(OC(=O)COc2ccc(OC)cc2)c2ccccc2S1(=O)=O	IP6K1 inhibitor -34, SNCA expr inhib inconclusive, KDM5B inhibitor inconclusive | IP6K1 inh cnf inactive
N#C/C(=C\c1ccc(O)c(O)c1)C(=O)Nc1ccccc1	none (no result: IP6K1 inhibitor, KDM5B inhibitor) | IP6K1 inh cnf 16µM
C=CC(=O)Nc1cc(-n2c(=O)ccc3cnc4ccc(-c5ccc(NS(C)(=O)=O)cc5)cc4c32)ccc1C	none (no result: SNCA expr inhib, KDM5B inhibitor)
